Measured values taken from PubChem BioAssay (Tox21).
Values joined by “and” are separate entries in the source; they are usually repeats but may differ in a detail not shown here. Identical values can stand only once. Records with an inconclusive call do not appear. Active and inactive are the calls of the source. Unless noted, calls follow the shape of the dose curve; as a rule, active = well fitted curve in the direction sought with a large enough effect in the repeat runs; inconclusive = weak or mixed curves; inactive = no such curve, though single readings can be large; an effect the other way counts as inactive or inconclusive. Positions of bridges follow the written chain, without caps; N, C: chain ends. Non-standard residues stand in square brackets, D forms with d. Residues, ends and D or L forms follow the SMILES beside them. *: point of attachment. X1 = CC[C@@H](C)[C@@H](N)C1=N[C@H](C(=O)*)CS1; d(aIle) = CC[C@H](C)[C@@H](N)C(=O)O; dOrn = NCCC[C@@H](N)C(=O)O

How the values were obtained:
[1] = qHTS assay for small molecule agonists of the p53 signaling pathway (AID 651631; calls by dose curve; also: nearly all actives have a fitted effect of over 15% in size; also: potency is read from the fitted curve at half-maximal effect)
Outline: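 HCT-116 p53RE-bla reporter line, 16 h compound treatment at 37 °C, then fluorescence after 2 h with B/G FRET substrate.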

[2] = qHTS assay for small molecules that induce genotoxicity in human embryonic kidney cells expressing luciferase-tagged ATAD5 (AID 651632); also: nearly all actives have a fitted effect of over 15% in size
Outline: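 Quantitative HTS in HEK293T expressing luciferase-tagged ATAD5, whose levels rise upon DNA damage. Exposure ran 16 hr at 37C and 5% CO2, with luminescence read 30 min after Amplite addition at room temperature.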

[3] = qHTS assay for small molecules that induce genotoxicity in human embryonic kidney cells expressing luciferase-tagged ATAD5 - cell viability (AID 651634; calls by dose curve; also: nearly all actives have a fitted effect of over 25% in size; also: potency is read from the fitted curve at half-maximal effect)
Outline: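 After 15.5 hr incubation with compound at 37C, 5% CO2, HEK293T ATAD5-luciferase cells received CellTiter-Fluor reagent; fluorescence intensity was quantified following 30 min at 37C.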

[4] = qHTS assay for small molecule disruptors of the mitochondrial membrane potential - cell viability (AID 720634; calls by dose curve;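 also: human HepG2 liver cancer cells; nearly all actives have a fitted effect of over 20% in size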)
Outline: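 ATP-based luminescent viability readout (CellTiter-Glo, 30 min, room temperature) in HepG2 cells multiplexed with the m-MPI membrane potential dye; compound exposure lasted 1 hr at 37 C.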

[5] = qHTS assay to test for compound auto fluorescence at 590 nm (red) in HepG2 cells (AID 720674)
Outline: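 HepG2 cells, 2,000 per well in MEM with 10% FBS, attached overnight at 37 C, then got 23 nL compound or DMSO. After 1 hr at 37 C, 5% CO2, red fluorescence was read at 540/590 nm against Rose Bengal sodium as reference.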

[6] = qHTS assay to test for compound auto fluorescence at 535 nm (green) in HepG2 cells (AID 720675)
[7] = qHTS assay to test for compound auto fluorescence at 460 nm (blue) in HEK293 cells (AID 720678)
Outline: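 HEK293, 2,000 cells/well, 10% dialyzed FBS; attach 4-5 hr 37C; pin compound or DMSO; o/n 37C/5% CO2; fluorescence 405/460 nm; triamterene-equivalent units.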

[8] = qHTS assay to test for compound auto fluorescence at 590 nm (red) in HEK293 cells (AID 720679)
Outline: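 Intensity at 540nm excitation and 590nm emission is reported as Rose Bengal sodium-equivalent autofluorescence. Measurements followed overnight exposure (37C, 5% CO2) of HEK293 cells, 2,000 per well, to 23 nL compound.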

[9] = qHTS assay to test for compound auto fluorescence at 535 nm (green) in HEK293 cells (AID 720680)
[10] = qHTS assay to test for compound auto fluorescence at 460 nm (blue) in HEK293 cell free culture (AID 720681)
Outline: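 Compounds were added to cell-free DMEM with 10% FBS and fluorescence read directly. The blue channel used 405 nm excitation and 460 nm emission, with triamterene as the reference fluorophore.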

[11] = qHTS assay to test for compound auto fluorescence at 535 nm (green) in HEK293 cell free culture (AID 720682)
Outline: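 Steps: dispense DMEM/10% FBS into empty wells; pin in compound or DMSO; measure fluorescence at 485/535 nm. Values are fluorescein equivalents.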

[12] = qHTS assay to test for compound auto fluorescence at 590 nm (red) in HEK293 cell free culture (AID 720683)
Outline: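 Cell-free wells of DMEM with 10% FBS received compound, and intrinsic fluorescence was read at excitation/emission 540/590 nm. Values expressed as equivalence to Rose Bengal sodium.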

[13] = qHTS assay to test for compound auto fluorescence at 590 nm (red) in HepG2 cell free culture (AID 720684)
Outline: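 Auto fluorescence equivalency versus Rose Bengal sodium, red channel Ex/Em 540/590 nm; compounds in cell-free MEM/10% FBS; DMSO vehicle control.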

[14] = qHTS assay to test for compound auto fluorescence at 460 nm (blue) in HepG2 cell free culture (AID 720685)
Outline: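 Cell-free plates of MEM plus 10% FBS received 23 nL compound or DMSO vehicle; blue-channel (405/460 nm) intensity scored against triamterene as reference fluorophore.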

[15] = qHTS assay to test for compound auto fluorescence at 535 nm (green) in HepG2 cell free culture (AID 720686)
[16] = qHTS assay to test for compound auto fluorescence at 460 nm (blue) in HepG2 cells (AID 720687)
Outline: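 HepG2 cells in MEM with 10% FBS, attached overnight at 37 C, were exposed to compound or DMSO for 1 hr at 37 C, 5% CO2. Blue fluorescence was read at 405/460 nm, with triamterene as reference fluorophore.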

[17] = target: Glucocorticoid receptor (Homo sapiens) (UniProt P04150); test: qHTS assay to identify small molecule antagonists of the glucocorticoid receptor (GR) signaling pathway (AID 720692; active = well fitted inhibition curve with a large enough effect in the signal ratio in the repeat runs, not every such curve was filed as active; the % refers to the signal ratio; also: potency is read from the fitted curve at half-maximal effect)
Sequence of Glucocorticoid receptor (Homo sapiens) (P04150 whole entry, looked up): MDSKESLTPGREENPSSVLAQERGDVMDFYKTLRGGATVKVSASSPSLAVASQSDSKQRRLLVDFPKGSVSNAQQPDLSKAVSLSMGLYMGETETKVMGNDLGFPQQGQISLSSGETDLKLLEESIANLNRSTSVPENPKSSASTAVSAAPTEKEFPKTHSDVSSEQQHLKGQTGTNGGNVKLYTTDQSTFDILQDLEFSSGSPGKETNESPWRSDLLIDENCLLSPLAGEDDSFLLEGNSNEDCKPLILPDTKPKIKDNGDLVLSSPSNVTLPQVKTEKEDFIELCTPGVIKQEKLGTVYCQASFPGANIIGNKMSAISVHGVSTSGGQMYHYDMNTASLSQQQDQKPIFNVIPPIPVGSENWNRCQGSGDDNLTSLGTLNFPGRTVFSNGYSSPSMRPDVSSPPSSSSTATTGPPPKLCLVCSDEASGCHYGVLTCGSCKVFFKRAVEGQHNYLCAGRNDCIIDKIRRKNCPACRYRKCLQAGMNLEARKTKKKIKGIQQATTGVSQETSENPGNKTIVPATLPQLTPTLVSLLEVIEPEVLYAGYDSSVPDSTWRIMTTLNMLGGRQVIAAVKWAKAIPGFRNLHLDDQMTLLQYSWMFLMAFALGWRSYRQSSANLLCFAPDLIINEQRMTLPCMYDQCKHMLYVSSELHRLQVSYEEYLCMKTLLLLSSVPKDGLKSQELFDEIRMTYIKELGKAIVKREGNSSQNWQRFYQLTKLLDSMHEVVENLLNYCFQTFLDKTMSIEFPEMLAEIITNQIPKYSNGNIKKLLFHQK
Outline: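 Quantitative HTS in antagonist format: HeLa cells expressing endogenous GR and a stably integrated GRE-bla reporter, stimulated with 5 nM dexamethasone (final) alongside test compounds for 18 h.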

[18] = qHTS assay for small molecule disruptors of the mitochondrial membrane potential (AID 720635); also: potency is read from the fitted curve at half-maximal effect
Outline: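 HepG2 cells exposed to compound 1 hr at 37C, then Mito-MPS dye 30 min. Ratio read of aggregate (540/590 nm) versus monomer (490/535 nm) fluorescence.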

[19] = target: Glucocorticoid receptor (Homo sapiens) (UniProt P04150); test: qHTS assay to identify small molecule agonists of the glucocorticoid receptor (GR) signaling pathway (AID 720691; active = well fitted activation curve with a large enough effect in the signal ratio in the repeat runs, not every such curve was filed as active; the % refers to the signal ratio); conditions: GR-bla HeLa, beta-lactamase reporter ratio, 18 h; activation: at 62.4 µM (top of the series)
Outline: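 Cells: GR-bla HeLa, endogenous GR with stably integrated GRE-beta-lactamase reporter. Treatment 18 h, 37 C, compounds delivered in DMSO. Detection via LiveBLAzer B/G FRET substrate, 2 h RT, fluorescence intensity.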

[20] = qHTS assay for small molecule agonists of the p53 signaling pathway - cell viability (AID 651633; calls by dose curve; also: nearly all actives have a fitted effect of over 30% in size; also: potency is read from the fitted curve at half-maximal effect)
Outline: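 p53RE-bla cells were treated with compound for 16 hours at 37 C. Cytotoxicity was then measured as CellTiter-Glo luminescence after 30 min at room temperature.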

Measured: Potency

c1ccc(-c2ccc(C(c3ccccc3)n3ccnc3)cc2)cc1 (stereo not drawn)
active: [1] 29.8 µM | [17] 23.9 µM
not listed: [18] | [19] | [20]
inactive: all other assays above

O=C1CC[C@@H](C(=O)N[C@H]2C[C@@H]2c2ccccc2)N1
not listed: [17] | [20]
inactive: all other assays above

C[S+](CC[C@H](N)C(=O)O)C[C@H]1O[C@@H](n2cnc3c(N)ncnc32)[C@H](O)[C@@H]1O (stereo partly drawn)
not listed: [3] | [17] | [18] | [19]
inactive: all other assays above

CCCCCCCCCCCCCCCCCCOCC(COP(=O)([O-])OCC[N+](C)(C)C)OC (stereo not drawn)
not listed: [8] | [17] | [20]
inactive: all other assays above

CCCCCN=C(N)N/N=C/c1c[nH]c2ccc(OC)cc12
not listed: [20]
inactive: all other assays above

CCCC(=O)c1cc(O)c(O)cc1O
active: [1] 68.6 µM | [3] 30.6 µM | [18] 5.45 µM
not listed: [4] | [17] | [20]
inactive: all other assays above

CC(C)(S)C(=O)N[C@@H](CS)C(=O)O
not listed: [2]
inactive: all other assays above

CO[C@H]1C[C@@H]2CC[C@@H](C)[C@@](O)(O2)C(=O)C(=O)N2CCCC[C@H]2C(=O)O[C@H]([C@H](C)C[C@@H]2CC[C@@H](O)[C@H](OC)C2)CC(=O)[C@H](C)C=C(C)[C@@H](O)[C@@H](OC)C(=O)[C@H](C)C[C@H](C)/C=C/C=CC=C1C
active: [20] 21.1 µM and 23.7 µM | [3] 29.8 µM and 26.6 µM | [18] 17.6 µM and 19.7 µM
not listed: [1] | [16] | [17] | [19]
inactive: all other assays above

COC(=O)C[C@](O)(CCCC(C)(C)O)C(=O)O[C@@H]1C(OC)=CC23CCCN2CCc2cc4c(cc2[C@H]13)OCO4 (stereo partly drawn)
active: [1] 0.0335 µM | [17] 0.169 µM
not listed: [3] | [8] | [15] | [16] | [18] | [19]
inactive: all other assays above

CN(Cc1ccccc1)Cc1ccccc1
not listed: [1] | [16] | [17] | [19]
inactive: all other assays above

CCCCCCOC(=O)c1cccnc1
not listed: [1] | [9] | [11]
inactive: all other assays above

O=C1CCC(c2ccc(-n3ccnc3)cc2)=NN1
not listed: [1] | [8] | [17]
inactive: all other assays above

CC[C@@H](C)[C@@H](N)C1=N[C@H](C(=O)N[C@@H](CC(C)C)C(=O)N[C@@H](CCC(=O)O)C(=O)N[C@@H](C(=O)N[C@@H]2CCCCNC(=O)[C@@H](CC(N)=O)NC(=O)[C@@H](CC(=O)O)NC(=O)[C@@H](Cc3cnc[nH]3)NC(=O)[C@@H](Cc3ccccc3)NC(=O)[C@@H]([C@H](C)CC)NC(=O)[C@@H](CCCN)NC2=O)[C@@H](C)CC)CS1 (X1-LE[d(aIle)][dK][dOrn][dI][dF][dH][dD][dN]; lactam 4-C)
not listed: [1] | [17] | [19]
inactive: all other assays above

O=[N+]([O-])c1ccc(O)c2ncccc12
active: [20] 26.6 µM | [3] 21.1 µM | [18] 6.68 µM
not listed: [1] | [17] | [19]
inactive: all other assays above

Cc1cc(N)c2ccccc2[n+]1CCCCCCCCCC[n+]1c(C)cc(N)c2ccccc21
not listed: [1] | [17]
inactive: all other assays above

C[C@H](Cc1ccc(O)c(O)c1)[C@@H](C)Cc1ccc(O)c(O)c1
active: [18] 13.3 µM
not listed: [1] | [16] | [17]
inactive: all other assays above

CON=C1C[C@]2(C[C@@H]3C[C@@H](C/C=C(\C)C[C@@H](C)/C=C/C=C4\CO[C@@H]5[C@H](O)C(C)=C[C@@H](C(=O)O3)[C@]45O)O2)O[C@H](/C(C)=C/C(C)C)[C@H]1C
active: [20] 11.9 µM and 8.41 µM | [3] 11.9 µM and 8.41 µM | [18] 13.3 µM
not listed: [1] | [11] | [15] | [17] | [19]
inactive: all other assays above

CN(C/C=C/c1ccccc1)Cc1cccc2ccccc12
not listed: [1] | [8] | [15]
inactive: all other assays above

C=C1[C@@H]2CC[C@@H](C2)C1(C)C
not listed: [1] | [16]
inactive: all other assays above

CCCCCCCC[N+](C)(C)CCCCCCCC
active: [18] 21.1 µM and 23.7 µM
not listed: [1] | [15] | [17]
inactive: all other assays above

O=C(O)[C@@H]1C[C@H](CP(=O)(O)O)CCN1
not listed: [1]
inactive: all other assays above

O=C(O)/C=C/C(=O)Nc1ccc(S(=O)(=O)Nc2nccs2)cc1
not listed: [1] | [16]
inactive: all other assays above

NC(N)=NCCCCN=C(N)N
not listed: [1] | [16]
inactive: all other assays above

O=C1c2ccccc2C(=O)C1c1ccc(F)cc1
not listed: [1] | [9] | [16]
inactive: all other assays above

NS(=O)(=O)c1cc(Cl)c(Cl)c(S(N)(=O)=O)c1
not listed: [1] | [11] | [16]
inactive: all other assays above

CCCCCCCCCCCCN1CCCC1=O
active: [20] 61.1 µM | [18] 68.6 µM
not listed: [1] | [17] | [19]
inactive: all other assays above

CNC(=O)C[C@@H](N)C(=O)N[C@@H](C(=O)N[C@@H]1C(=O)N2[C@@H]1SC(C)(C)[C@@H]2C(=O)O)c1ccc(O)cc1
not listed: [1] | [17]
inactive: all other assays above
